Shown are actives, neighbours in structure and some others; about 4.8% of the full set was active somewhere.
Rev-erbA mod: modulators of Rev-erb alpha DNA binding, primary screen, biochemical, FITC-DNA, fluorescence polarization, uHTS; Nuclear receptor subfamily 1 group D member 1 (Homo sapiens), P20393; Rev-erbα–FITC-DNA binding, 90 min; activity, % at 10 µM; 370,000 tested, 0.79% active; AID 1259318, 2017;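 active means activity above about 14%, limit read from the data; passing the limit was not always enough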;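 further: 0% = DMSO wells with 35 nM protein and 100% = DMSO wells with 750 nM protein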
Target sequence (P20393 whole entry, looked up): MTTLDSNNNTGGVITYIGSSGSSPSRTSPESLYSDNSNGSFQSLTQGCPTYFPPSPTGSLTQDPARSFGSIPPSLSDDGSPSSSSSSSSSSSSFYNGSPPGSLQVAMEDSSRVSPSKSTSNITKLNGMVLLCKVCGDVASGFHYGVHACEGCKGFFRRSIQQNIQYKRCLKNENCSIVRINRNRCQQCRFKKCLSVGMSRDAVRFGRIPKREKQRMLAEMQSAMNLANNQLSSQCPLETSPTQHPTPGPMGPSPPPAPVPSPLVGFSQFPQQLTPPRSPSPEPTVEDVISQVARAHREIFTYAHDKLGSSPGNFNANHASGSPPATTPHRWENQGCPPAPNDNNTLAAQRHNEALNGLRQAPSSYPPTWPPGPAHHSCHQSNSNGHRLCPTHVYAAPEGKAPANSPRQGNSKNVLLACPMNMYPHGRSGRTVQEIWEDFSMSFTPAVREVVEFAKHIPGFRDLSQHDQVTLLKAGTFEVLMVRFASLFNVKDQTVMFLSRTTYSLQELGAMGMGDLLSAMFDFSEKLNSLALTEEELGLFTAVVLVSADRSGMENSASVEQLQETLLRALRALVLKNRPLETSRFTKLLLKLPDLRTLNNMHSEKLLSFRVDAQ
DAX1 inh-1: DAX1 (NR0B1) inhibitors on StAR promoter, primary screen, cell-based, luminescence, SF-1 (NR5A1), full-length DAX-1; HEK293T StAR-luciferase reporter, SF-1/DAX-1 repression relief; inhibition, % at 6.8 µM; 370,000 tested, 1.1% active;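 active means inhibition above the mean over all tested compounds plus 3 SD, cut at about 3.6% in these data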;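 further: 0% = DAX-1 cells with DMSO and 100% = cells lacking DAX-1 with DMSO; higher inhibition means more luminescence from relief of DAX-1 repression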
DAX1 inh-2: DAX1 (NR0B1) inhibitors, primary screen, cell-based, HEK293, Gal4-DAX1, luciferase luminescence. Nuclear receptor subfamily 0 group B member 1 (Homo sapiens), P51843. HEK293 Gal4-DAX1 luciferase reporter. inhibition, % at 6.75 µM. 340,000 tested, 0.99% active;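 active means inhibition above the mean over all tested compounds plus 3 SD, cut at about 4.2% in these data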;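 further: 0% = DAX1-transfected cells with DMSO and 100% = empty-vector control cells with DMSO; inhibition shows as a rise in luminescence from relieved DAX1 repression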
hcDAF12 agonist: H. contortus DAF-12 nuclear receptor activators, primary screen, cell-based, luminescence, HEK293, lit1-tk-luc reporter. HEK293 hcDAF-12 lit1-tk-luc reporter; 0% DMSO, 100% Δ7-dafachronic acid. activation, % at 6.8 µM. 370,000 tested, 1.4% active;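 active means activation above the mean of all tested compounds plus 3 SD, cut at about 5.5% in these data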;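 further: 100% = response to 3 µM Δ7-dafachronic acid high control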
hgDAF12 agonist: H. glycines DAF-12 receptor agonists, primary screen, cell-based, luminescence, HEK293, GAL4 fusion, UAS-luciferase; HEK293 GAL4-hgDAF12 UAS-luciferase reporter, agonist luminescence; normalized to butyrate control; activation, % at 6.8 µM; 370,000 tested, 1.8% active; AID 687014, 2013;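 active means activation above a cutoff set at the mean of all screened compounds plus 3 SD, cut at about 10% in these data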;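 further: 0% = DMSO wells and 100% = sodium butyrate wells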
ssDAF12 agonist: S. stercoralis DAF-12 nuclear receptor activators, primary screen, cell-based, luminescence, HEK293, GRIP1 co-expression, lit1-tk-luc; Nuclear hormone receptor DAF-12 (Strongyloides stercoralis); HEK293 ssDAF-12/GRIP1 lit1-tk-luc reporter; % of 3 µM dafachronic acid response; activation, % at 6.8 µM; AID 652126, 2013; 370,000 tested, 1% active;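 active means activation above the mean over all tested compounds plus 3 SD, cut at about 0.9% in these data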;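 further: 0% = DMSO-only wells and 100% = 3 µM delta7-dafachronic acid wells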
The depositor's hits bear a star; · = no result given.

SMILES	Rev-erbA mod	DAX1 inh-1	DAX1 inh-2	hcDAF12 agonist	hgDAF12 agonist	ssDAF12 agonist
Cc1sc2ncnc(OCC(=O)N3CCN(C(=O)c4ccco4)CC3)c2c1C	-9	-1	5.7*	-1	2	-1
N[C@@H](Cc1ccc(O)c(O)c1)C(=O)O	-39	0	2	-1	-1	-1
Cn1ccc(NC(=O)c2ccc([N+](=O)[O-])cc2)n1	2	1	7.0*	-2	1	0
COc1ccc(Cn2c(NC(=O)c3ccccc3)nc(Cc3ccccc3)c2Cc2ccccc2)cc1	3	-1	·	1	0	-1
O=C(CSc1nnc(-c2ccc(Cl)cc2)n1Cc1ccco1)Nc1ccc(S(=O)(=O)Nc2nccs2)cc1	2	0	·	1	1	-1
N#Cc1ccc(CSc2ccccn2)c(Cl)c1	2	0	0	1	3	-1
C[C@@H]1CN([C@H](C)CO)C(=O)CCCn2cc(nn2)CO[C@H]1CN(C)C(=O)Nc1cccc(Oc2ccccn2)c1	-4	0	6.3*	-1	0	-1
O=C(NN=Cc1ccccc1O)C(=O)Nc1ccc(F)cc1	5	-1	·	0	1	-2
O=C(O)c1ccccc1N/N=C\c1ccnc2ccccc12	2	4	0	6.4*	12*	1
CC(C)Cn1nc(NC(=O)c2cccs2)c2cc3ccccc3nc21	9	0	5.5*	-1	1	-2
CC(=O)c1ccc(N=Nc2c(C)[nH]n(-c3ccccc3)c2=O)cc1	-3	0	0	2	-2	0.9*
c1ccc(-c2csc(Nc3ncccn3)n2)cc1	0	2	2	6	9	-1
Cc1ccc(NC(=O)CSc2nc3c([nH]c4ccccc43)c(=O)n2C)cc1	-5	0	0	3	-3	0
Cc1cc(O)c(C(=O)c2ccccc2C(=O)O)cc1C	3	0	1	6.4*	0	-1
NC(=O)CCN1CCCCC1	0	0	4.5*	1	0	-2
Cc1onc(-c2ccccc2)c1C(=O)Nc1nc2c(s1)C(=O)CC(C)(C)C2	-5	-1	-1	-3	1	-1
CN1[C@@H](Cc2ccccc2)COc2cc(N3CCCC3)ccc2S1(=O)=O	9	-3	·	-2	-4	-2
COC(=O)c1ccccc1NC(=O)CN1CCOCC1	-4	1	3	0	-1	-1
C=CCNC(=O)c1ccc(CSc2nc3ccccc3s2)cc1	1	-3	0	5.7*	1	0
O=C(CN1CCOCC1)NNC(=S)Nc1ccccc1	2	0	6.1*	-1	0	-2
N#C/C(=C\c1ccccc1O)C(=O)Nc1ccccn1	-4	0	1	5.8*	4	1
Cc1c(N)ccc(-n2nc3ccccc3n2)c1C	5	0	·	0	4	-1
CCN(C(=O)[C@@H](C1CC1)[C@@H](O)c1ccc(Cl)cc1)c1ccccc1	0	0	·	-2	3	-1
Clc1ccc(-c2cnc(Oc3ccccc3)nc2)cc1	5	3	2	2	11*	1
COc1ccc(NC(=O)C(=O)NCCN2CCN(C(=O)c3ccc(C)cc3)CC2)cc1	-5	0	1	-3	-1	1.2*
SMILES	Rev-erbA mod	DAX1 inh-1	DAX1 inh-2	hcDAF12 agonist	hgDAF12 agonist	ssDAF12 agonist
Cc1ccc(NP(=O)(c2ccc(N(C)C)cc2NC(=O)c2cccs2)N2CCOCC2)cc1Cl (stereo unspecified)	-5	1	2	5	5	1
C=CCN1[C@H](CC(C)C)COc2cccc(N3CCSCC3)c2S1(=O)=O	2	-1	·	-2	4	-2
COC(=O)C(Cc1ccc(O)cc1)NC(=O)c1ccccc1 (stereo unspecified)	0	-1	2	0	2	-1
O[C@H]1C[C@H](c2ccccc2)N(CC2CCCCC2)C[C@@H]1n1cc(C2CC2)nn1	4	3.7*	0	1	5	0
Cc1cc(NC(=O)c2ccc(N3CCCC3)c([N+](=O)[O-])c2)no1	-7	0	0	-1	4	-2
c1ccc(C2Nc3ccccc3Oc3ccccc32)cc1 (stereo unspecified)	-1	0	0	-1	0	-1
CC(=O)Nc1cccc(-c2csc(Nc3cc(C)ccn3)n2)c1	4	4	1	0	11*	-1
O=c1c2ccccc2n(Cc2ccco2)n1[C@@H](Cc1ccccc1)Cn1cc(-c2ccc(-c3ccccc3)cc2)nn1	5	2	·	-1	2	-2
O=C(CN1CCN(c2ccccc2)CC1)Nc1scc2c1c(=O)oc1ccccc12	7	1	4.7*	0	0	0
O=C(COC(=O)C1CC1)Nc1ccc(OC(F)F)cc1	1	0	1	0	3	-1
COc1cccc2sc3cc(C#CC4(O)CCCCC4)ccc3c(=O)c12	4	2	1	2	10*	1
COc1ccc(N=Nc2ccc(CO)cc2)cc1	0	1	2	7.3*	10	1.3*
CC1CCCCC1N(C(=O)c1cc(C2CC2)on1)C1CCCCC1 (stereo unspecified)	7	0	·	-1	12*	-1
CCCCCCCCN1C(=O)[C@@H](CC(=O)NCC2CCCCC2)C[C@@]2(C(=O)OC)C1=C[C@H](C(C)(C)C)O[C@@H]2C	0	0	·	1	-1	-1
COc1ccc2[nH]c3c(c2c1)CCN[C@]31C(=O)N(Cc2ccccc2)c2ccccc21	-4	-1	·	-2	-4	-1
COC(=O)C1=C(C)N(Cc2ccccc2C(F)(F)F)C(=NCc2ccccc2C(F)(F)F)NC1c1ccc(Cl)cc1 (stereo unspecified)	-1	2	·	0	2	-1
Cc1nc(-c2ccc(NC(=O)c3ccccc3Br)cc2)cs1	2	3	1	-1	21*	1

Assay outcomes deposited in PubChem BioAssay by several laboratories.
